The record followed here is PubChem BioAssay (EPA / NIEHS).

The structures appear in SMILES notation. The source made the active and inactive calls. How the source made its calls: active means hit-call score of the fitted dose curve at least 0.9, where 1 is the maximum; inactive means score below 0.9.

Common to all, as to conditions: mRNA level, 48 h; actives raise or lower the signal
Read-out in test [1]: ABC Transporter (ABCC2), ABCC2 (gene 1244)
Briefly: LTEA_HepaRG_ABCC2: Life Technologies and Expression Analysis (LTEA) Assay for ABC Transporter (ABCC2) using HepaRG (AID 2283464). Put shortly: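 Endpoint is ABCC2 transcript level from qRT-PCR, normalized to three housekeeping genes and fitted bidirectionally relative to DMSO. Human HepaRG cells received test chemical for 48 h at up to 100 uM (8 points, half-log steps, 0.5% DMSO), duplicate wells.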

Read-out in test [2]: Broad substrate specificity ATP-binding cassette transporter ABCG2 (Homo sapiens) (UniProt Q9UNQ0)
Put plainly: LTEA_HepaRG_ABCG2: Life Technologies and Expression Analysis (LTEA) Assay for ABC Transporter (ABCG2) using HepaRG (AID 2283465). The method, boiled down: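 HepaRG, 48 h exposure, 8-pt half-log series from 100 uM, 0.5% DMSO vehicle, duplicates. Readout: ABCG2 transcript by qRT-PCR (Fluidigm array), housekeeping-normalized; bidirectional curve fit relative to DMSO baseline.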

Read-out in test [3]: ATP-citrate lyase (ACLY), ACLY (gene 47)
Briefly: LTEA_HepaRG_ACLY: Life Technologies and Expression Analysis (LTEA) Assay for ATP-citrate lyase (ACLY) using HepaRG (AID 2283466). Put shortly: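 qRT-PCR readout of ACLY transcript after 48 h chemical treatment of HepaRG cells; expression normalized to three housekeeping genes. Eight-point half-log series, highest 100 uM, 0.5% DMSO vehicle. Gain or loss fitted against DMSO baseline.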

Read-out in test [4]: Peroxisomal acyl-coenzyme A oxidase 1 (ACOX1) gene, ACOX1 (gene 51)
Put plainly: LTEA_HepaRG_ACOX1: Life Technologies and Expression Analysis (LTEA) Assay for Peroxisomal acyl-coenzyme A oxidase 1 (ACOX1) gene using HepaRG (AID 2283467). The method, boiled down:
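HepaRG, 48 h chemical exposure, 8-pt half-log series from 100 uM top, 0.5% DMSO vehicle, duplicates. Readout: ACOX1 mRNA by Fluidigm qRT-PCR, housekeeping-normalized; bidirectional fit vs DMSO baseline.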

Read-out in test [5]: Alkaline Phosphatase, Placental (ALPP) gene, ALPP (gene 250)
Briefly: LTEA_HepaRG_ALPP: Life Technologies and Expression Analysis (LTEA) Assay for Alkaline Phosphatase, Placental (ALPP) gene using HepaRG (AID 2283468). The method, boiled down: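 ALPP transcript level, measured by qRT-PCR and normalized to three housekeeping genes (ACTB, GAPDH, POLR2A), after 48 h dosing of differentiated HepaRG in serum-free induction medium. Top concentration 100 uM with half-log dilutions (8 points, 0.5% DMSO, duplicates); bidirectional fitting relative to DMSO.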

Read-out in test [6]: Bcl-2 (BAD) gene, BAD (gene 572)
Briefly: LTEA_HepaRG_BAD: Life Technologies and Expression Analysis (LTEA) Assay for Bcl-2 (BAD) gene using HepaRG (AID 2283469). Put shortly: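 HepaRG, 48 h exposure, 8-pt half-log curve from 100 uM in 0.5% DMSO, duplicates. Readout: TaqMan qRT-PCR for BAD mRNA, housekeeping-normalised (ACTB/GAPDH/POLR2A); gain or loss fitted against DMSO baseline.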

Read-out in test [7]: Bcl-2 (BAX) gene, BAX (gene 581)
Put plainly: LTEA_HepaRG_BAX: Life Technologies and Expression Analysis (LTEA) Assay for Bcl-2 (BAX) gene using HepaRG (AID 2283470). The method, boiled down: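 qRT-PCR read-out of BAX mRNA, normalized to three housekeeping genes, after 48 h chemical exposure of human HepaRG cells in serum-free induction medium; eight-point half-log series, top 100 uM, 0.5% DMSO vehicle; bidirectional fit versus DMSO.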

Read-out in test [8]: adenosine kinase (ADK) gene, ADK (gene 132)
Put plainly: LTEA_HepaRG_ADK: Life Technologies and Expression Analysis (LTEA) Assay for adenosine kinase (ADK) gene using HepaRG (AID 2283471). The method, boiled down:
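Following 48 h exposure of HepaRG cells in 0.5% DMSO (top concentration 100 uM, duplicate wells), ADK mRNA induction or suppression was measured by qRT-PCR, normalised to ACTB/GAPDH/POLR2A, and fitted bidirectionally relative to vehicle.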

Read-out in test [9]: Alpha-fetoprotein (AFP) gene, AFP (gene 174)
Briefly: LTEA_HepaRG_AFP: Life Technologies and Expression Analysis (LTEA) Assay for Alpha-fetoprotein (AFP) gene using HepaRG (AID 2283472). Put shortly: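 qRT-PCR (Fluidigm TaqMan) readout of AFP transcript, normalized to three housekeeping genes, fitted bidirectionally against 0.5% DMSO baseline. HepaRG cells received chemicals for 48 h in serum-free induction medium, top concentration 100 uM, half-log steps.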

Read-out in another test: BCL2L11 (gene 10018)
Briefly: LTEA_HepaRG_BCL2L11: Life Technologies and Expression Analysis (LTEA) Assay for Bcl-2 (BCL2L11) gene using HepaRG (AID 2283473). The method, boiled down:
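BCL2L11 transcript levels are measured by Fluidigm qRT-PCR, normalized to three housekeeping genes. HepaRG cultures were plated 48 h, then treated 48 h with test chemical (top 100 uM, half-log, 0.5% DMSO vehicle); curves were fitted bidirectionally against DMSO.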

Read-out in test [10]: Apolipoprotein A-V (APOA5) gene, APOA5 (gene 116519)
Briefly: LTEA_HepaRG_APOA5: Life Technologies and Expression Analysis (LTEA) Assay for Apolipoprotein A-V (APOA5) gene using HepaRG (AID 2283474). Put shortly: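 APOA5 transcript levels were quantified by qRT-PCR, normalized to three housekeeping genes, after 48 h chemical treatment of HepaRG cells (8 points, 100 uM maximum, half-log steps, 0.5% DMSO). Curves fitted in both directions against vehicle.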

Read-out in test [11]: Apoptosis regulator Bcl-2 (Homo sapiens) (UniProt P10415)
Put plainly: LTEA_HepaRG_BCL2: Life Technologies and Expression Analysis (LTEA) Assay for Bcl-2 gene using HepaRG (AID 2283475). The method, boiled down:
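qRT-PCR read-out (Fluidigm TaqMan) of BCL2 transcript, normalised to three housekeeping genes, after 48 h chemical exposure of HepaRG cells; 8-point half-log series, top 100 uM, 0.5% DMSO vehicle. Gain or loss of signal fitted relative to DMSO baseline.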

Read-out in test [12]: Bcl-2 (BID) gene, BID (gene 637)
Put plainly: LTEA_HepaRG_BID: Life Technologies and Expression Analysis (LTEA) Assay for Bcl-2 (BID) gene using HepaRG (AID 2283476). Put shortly:
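HepaRG, 48 h exposure, 8-pt half-log series, top 100 uM, 0.5% DMSO vehicle, duplicates. Readout: BID mRNA by TaqMan qRT-PCR; housekeeping-normalized; bidirectional curve fit vs DMSO baseline.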

Read-out in another test: Caspase-3 (Homo sapiens) (UniProt P42574)
Put plainly: LTEA_HepaRG_CASP3: Life Technologies and Expression Analysis (LTEA) Assay for cysteine-aspartic acid protease (CASP3) using HepaRG (AID 2283477). Put shortly: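 Expression of CASP3 was quantified by TaqMan qRT-PCR against three housekeeping genes (ACTB, GAPDH, POLR2A), bidirectionally versus 0.5% DMSO. HepaRG cultures received compounds in duplicate, top 100 uM with half-log steps, for 48 h in serum-free induction medium.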

Read-out in test [13]: Cytochrome P450 (CYP1A2), CYP1A2 (gene 1544)
Put plainly: LTEA_HepaRG_CYP1A2: Life Technologies and Expression Analysis (LTEA) Assay for Cytochrome P450 (CYP1A2) using HepaRG (AID 2283479). The method, boiled down:
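CYP1A2 transcript measured by TaqMan qRT-PCR against three housekeeping genes after 48-hour chemical exposure of HepaRG cells. Eight-point half-log series topping at 100 uM in 0.5% DMSO, duplicates; gain or loss fitted relative to vehicle.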

Read-out in test [14]: cysteine-aspartic acid protease (CASP8), CASP8 (gene 841)
Put plainly: LTEA_HepaRG_CASP8: Life Technologies and Expression Analysis (LTEA) Assay for cysteine-aspartic acid protease (CASP8) using HepaRG (AID 2283480). Put shortly:
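qRT-PCR readout of CASP8 mRNA, normalized to three housekeeping genes, after 48 h chemical exposure of HepaRG cells; 8-point half-log series, top 100 uM, 0.5% DMSO vehicle. Bidirectional curve fitting against DMSO baseline.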

Read-out in test [15]: Cytochrome P450 2C19 (Homo sapiens) (UniProt P33261)
Put plainly: LTEA_HepaRG_CYP2C19: Life Technologies and Expression Analysis (LTEA) Assay for CYP2C19 using HepaRG (AID 2283482). Put shortly:
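CYP2C19 transcript levels by qRT-PCR, normalized to three housekeeping genes, in HepaRG cells after 48 h chemical exposure. Eight-point half-log series topping at 100 uM, 0.5% DMSO vehicle. Increases and decreases both fitted against DMSO.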

Read-out in a further test: CYP2C8 (gene 1558)
Put plainly: LTEA_HepaRG_CYP2C8: Life Technologies and Expression Analysis (LTEA) Assay for CYP2C8 using HepaRG (AID 2283483). The method, boiled down: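 HepaRG (human liver line), 48 h chemical exposure, 8-pt half-log series from 100 uM, 0.5% DMSO vehicle. Readout: CYP2C8 transcript by qRT-PCR, housekeeping-normalized. Bidirectional fit vs DMSO baseline.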

Read-out in test [16]: Cytochrome P450 (CYP24A1), CYP24A1 (gene 1591)
Put plainly: LTEA_HepaRG_CYP24A1: Life Technologies and Expression Analysis (LTEA) Assay for Cytochrome P450 (CYP24A1) using HepaRG (AID 2283478). Put shortly: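 mRNA of CYP24A1 quantified by TaqMan qRT-PCR (ACTB/GAPDH/POLR2A normalization) after 48 h chemical exposure of HepaRG cells, top concentration 100 uM, half-log steps, 0.5% DMSO vehicle, duplicates. Curves fitted bidirectionally against DMSO baseline.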

Chain of Caspase-3 (Homo sapiens) (P42574 whole entry, looked up): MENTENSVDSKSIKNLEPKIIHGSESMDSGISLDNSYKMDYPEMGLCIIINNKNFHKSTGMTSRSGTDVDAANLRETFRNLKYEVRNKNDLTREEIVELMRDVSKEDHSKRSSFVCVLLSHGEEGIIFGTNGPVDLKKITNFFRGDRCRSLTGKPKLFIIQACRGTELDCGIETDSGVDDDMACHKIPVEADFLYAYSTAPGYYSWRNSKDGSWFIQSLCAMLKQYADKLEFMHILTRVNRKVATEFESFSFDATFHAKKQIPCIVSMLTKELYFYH
Chain of Apoptosis regulator Bcl-2 (Homo sapiens) (P10415 whole entry, looked up): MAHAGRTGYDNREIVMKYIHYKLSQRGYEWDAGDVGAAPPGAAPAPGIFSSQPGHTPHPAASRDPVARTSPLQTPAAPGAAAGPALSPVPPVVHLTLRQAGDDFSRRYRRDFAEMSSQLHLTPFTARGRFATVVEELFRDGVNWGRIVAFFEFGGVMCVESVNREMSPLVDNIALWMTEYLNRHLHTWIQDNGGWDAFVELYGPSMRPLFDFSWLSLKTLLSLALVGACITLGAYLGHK
Chain of Cytochrome P450 2C19 (Homo sapiens) (P33261 whole entry, looked up): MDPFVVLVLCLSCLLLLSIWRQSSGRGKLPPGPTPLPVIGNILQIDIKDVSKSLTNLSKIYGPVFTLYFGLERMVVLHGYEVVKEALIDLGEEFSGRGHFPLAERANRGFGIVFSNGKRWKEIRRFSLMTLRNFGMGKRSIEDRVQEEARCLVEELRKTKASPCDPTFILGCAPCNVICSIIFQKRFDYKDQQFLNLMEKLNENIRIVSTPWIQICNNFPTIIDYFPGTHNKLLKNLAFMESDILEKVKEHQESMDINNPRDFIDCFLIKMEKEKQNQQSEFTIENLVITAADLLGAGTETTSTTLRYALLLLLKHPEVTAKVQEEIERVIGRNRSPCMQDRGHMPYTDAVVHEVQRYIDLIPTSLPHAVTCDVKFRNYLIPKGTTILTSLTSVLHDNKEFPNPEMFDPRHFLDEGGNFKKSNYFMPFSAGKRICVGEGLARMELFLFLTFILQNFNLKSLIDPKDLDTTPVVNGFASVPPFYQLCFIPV
Chain of Broad substrate specificity ATP-binding cassette transporter ABCG2 (Homo sapiens) (Q9UNQ0 whole entry, looked up): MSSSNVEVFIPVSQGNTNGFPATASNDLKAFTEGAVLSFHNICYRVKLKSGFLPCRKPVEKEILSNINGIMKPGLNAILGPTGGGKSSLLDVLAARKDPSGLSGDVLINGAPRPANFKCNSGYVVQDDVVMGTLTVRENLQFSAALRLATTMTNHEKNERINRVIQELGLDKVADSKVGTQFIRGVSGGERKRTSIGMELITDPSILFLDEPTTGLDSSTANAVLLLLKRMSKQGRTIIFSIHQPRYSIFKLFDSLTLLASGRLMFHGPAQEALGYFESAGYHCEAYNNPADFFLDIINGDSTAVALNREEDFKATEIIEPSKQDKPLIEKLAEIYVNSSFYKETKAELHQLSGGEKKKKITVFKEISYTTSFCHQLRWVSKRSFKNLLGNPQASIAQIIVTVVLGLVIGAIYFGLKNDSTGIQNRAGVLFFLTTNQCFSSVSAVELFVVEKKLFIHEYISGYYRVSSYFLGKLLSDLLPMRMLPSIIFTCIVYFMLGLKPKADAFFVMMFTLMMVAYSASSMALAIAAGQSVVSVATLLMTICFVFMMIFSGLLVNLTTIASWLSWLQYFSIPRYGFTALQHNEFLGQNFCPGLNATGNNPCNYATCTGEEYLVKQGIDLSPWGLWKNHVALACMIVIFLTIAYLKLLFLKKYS

For the compound `[O-][Cl+]O`, the outcome in test [1], in [2], in [3], in test [4], in [5] and in test [6] was inactive. Moreover, the compound was classed as inactive (in test [7]; in [8]; in test [9]; with BCL2L11 (gene 10018); in test [10]; in [11]). The result (in [12]; with Caspase-3 (Homo sapiens); in [13]; in test [14]; in test [15]; in the test with CYP2C8 (gene 1558)) was inactive.
Take `C=CCc1ccc2c(c1)OCO2`: the outcome in test [1], in test [2], in test [3], in test [4], in test [5] and in test [6] was inactive. Also, the outcome (in test [7]; in test [8]; in test [9]; with BCL2L11 (gene 10018); in [10]; in [11]) was inactive. Further, the compound was called inactive (in test [12]; with Caspase-3 (Homo sapiens); in test [16]; in test [13]; in test [14]; in [15]). In addition, the call with CYP2C8 (gene 1558) was inactive.
Take `CCCCCCCCCCCCCN1CC(C)OC(C)C1` (centres undefined): the compound was classed as inactive in test [1], in [2], in test [3], in test [4], in [5] and in test [6]. For the same compound, the outcome (in test [7]; in test [8]; in test [9]; in the test with BCL2L11 (gene 10018); in [10]; in test [11]) was inactive. The result (in test [12]; with Caspase-3 (Homo sapiens); in test [14]; in test [15]; with CYP2C8 (gene 1558)) was inactive. The half-maximal activity concentration (AC50) (usually the midpoint of the concentration-response curve, whichever way the signal moves) in test [13] was 50 µM (active).
For `CS(=O)(=O)NC(=O)c1cc(Oc2ccc(C(F)(F)F)cc2Cl)ccc1[N+](=O)[O-]`, the AC50 in test [1] was 6.32 µM (active); in test [15], 1.52 µM (active); with CYP2C8 (gene 1558) it was 1.76 µM (active). The compound was called inactive in [2], in test [3], in [4], in test [5], in [6] and in test [7]. Further, the result (in [8]; in test [9]; with BCL2L11 (gene 10018); in test [10]; in test [11]; in test [12]) was inactive. For the same compound, the compound was called inactive (in the test with Caspase-3 (Homo sapiens); in [16]; in [13]; in test [14]).
